In PubChem BioAssay (NCI) one finds growth inhibition data, which are given here for nine compounds.

The panel holds about 79,000 compounds, 15% with a hit somewhere; the sample as a whole holds those more often. Unmarked numbers belong to inactive results. Calls of active or inactive are those of the source. Cut-off read from the data, not from the text of the source: active = growth inhibition above about 70%; inactive = the rest.

Assay [1] is described as follows: NCI Yeast Anticancer Drug Screen. Data for the rad50 strain (AID 155).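 Note: 0% = growth of vehicle-only cultures of the same strain.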 As to conditions: S. cerevisiae rad50 strain growth inhibition, stronger effect = higher value. The method, boiled down: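 DNA repair mutant yeast, compound exposure, growth read-out; inhibition is taken relative to vehicle.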
Assay [2] in a line: NCI Yeast Anticancer Drug Screen. Data for the mec2-1 strain (AID 157). The following applies: S. cerevisiae mec2-1 strain, stronger effect = higher value. The method, boiled down: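 Compounds were applied to mec2-1 yeast cells. Their growth was then compared with that of vehicle-treated cultures to give growth inhibition.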
Assay [3] is described as follows: NCI Yeast Anticancer Drug Screen. Data for the sgs1 mgt1 strain (AID 161).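 Note: 0% = growth of cultures given vehicle only.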 The following applies: S. cerevisiae sgs1 mgt1 strain, stronger effect = higher value. The method, boiled down: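 This yeast growth screen uses a strain with defined DNA-repair lesions; compound-treated growth is compared with vehicle-treated growth.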
The nature of assay [4]: NCI Yeast Anticancer Drug Screen. Data for the cln2 rad14 strain (AID 165).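 Note: 0% = growth equal to vehicle treated cultures.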 The following applies: S. cerevisiae cln2 rad14 strain, stronger effect = higher value. The method, boiled down: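 Strain: cln2 rad14 yeast, altered in cell cycle control and DNA damage repair. Read-out: growth inhibition vs vehicle.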
Assay [5] is described as follows: NCI Yeast Anticancer Drug Screen. Data for the bub3 strain (AID 167). The following applies: S. cerevisiae bub3 mutant strain, stronger effect = higher value. The method, boiled down: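 In this screen, a yeast mutant lacking normal mitotic checkpoint function is challenged with compound. Relative growth versus vehicle gives the inhibition value.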
Assay [6] in a line: NCI Yeast Anticancer Drug Screen. Data for the mlh1 rad18 strain (AID 175). As to conditions: S. cerevisiae mlh1 rad18 strain growth inhibition, stronger effect = higher value. The method, boiled down:
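A repair-deficient yeast strain is exposed to test compound, and growth is scored relative to vehicle-treated controls.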

[7] abbreviates: at 5.0 µM (retest, dose inferred, filed as 0.5).
Where [8] appears, read: at 50.0 µM (retest, dose inferred, filed as 5.0).

With `CC12CCc3ccccc3C1=Nc1ccccc12` (configuration not stated), the growth inhibition in assay [1] (setting [7]) was -3%; in assay [1] (setting [8]), 78% (active); in assay [1] (at 50.0 µM), 78.7% (active); in assay [2] (setting [7]), 2%; in assay [2] (setting [8]) it was 89% (active); in assay [2] (at 50.0 µM), 73.2% (active). Besides, the growth inhibition in assay [3] (setting [7]) was 8%; in assay [3] (setting [8]) it was 82% (active); in assay [3] (at 50.0 µM), 58.2%; in assay [4] (setting [7]), -12%; in assay [4] (setting [8]) it was -20%; in assay [4] (at 50.0 µM) it was -11.1%. Besides, the growth inhibition in assay [5] (setting [7]) is 12%; in assay [5] (setting [8]) it was 90% (active); in assay [5] (at 50.0 µM) it was 88.7% (active); in assay [6] (setting [7]), -3%; in assay [6] (setting [8]), 72% (active); in assay [6] (at 50.0 µM), 55.5%.

In the case of `O=C(c1ccc([N+](=O)[O-])cc1)c1[nH]c2ccccc2c(=O)c1-c1ccccc1`, the growth inhibition was -2% in assay [1] (setting [7]); 96% (active) in assay [1] (setting [8]); 98% (active) in assay [1] (at 50.0 µM); 14% in assay [2] (setting [7]); 99% (active) in assay [2] (setting [8]); 99% (active) in assay [2] (at 50.0 µM). Moreover, the growth inhibition is 0% in assay [3] (setting [7]); 99% (active) in assay [3] (setting [8]); 98.6% (active) in assay [3] (at 50.0 µM); -3% in assay [4] (setting [7]); 95% (active) in assay [4] (setting [8]); 98.6% (active) in assay [4] (at 50.0 µM). For the same compound, the growth inhibition in assay [5] (setting [7]) is -2%; in assay [5] (setting [8]), 98% (active); in assay [5] (at 50.0 µM), 98.7% (active); in assay [6] (setting [7]), 25%; in assay [6] (setting [8]), 99% (active); in assay [6] (at 50.0 µM), 99% (active).

`CCOC(=O)c1ccccc1NC(OCC)C(=O)c1ccccc1` (configuration not stated) (tested in a mixture with another compound): the growth inhibition in assay [1] (setting [7]) is -5%; in assay [1] (setting [8]) it was 70% (active); in assay [1] (at 50.0 µM), 75% (active); in assay [2] (setting [7]), 5%; in assay [2] (setting [8]), 22%; in assay [2] (at 50.0 µM) it was 63.9%. In addition, the growth inhibition in assay [3] (setting [7]) was 1%; in assay [3] (setting [8]), 69%; in assay [3] (at 50.0 µM) it was 90.8% (active); in assay [4] (setting [7]), -3%; in assay [4] (setting [8]), 12%; in assay [4] (at 50.0 µM) it was 16.2%. The growth inhibition in assay [5] (setting [7]) was -5%; in assay [5] (setting [8]) it was 71% (active); in assay [5] (at 50.0 µM), 70% (active); in assay [6] (setting [7]), 0%; in assay [6] (setting [8]) it was 81% (active); in assay [6] (at 50.0 µM), 90.7% (active).

As for `COc1ccc(N=NN2CCCC2)cc1`, the growth inhibition in assay [1] (setting [7]) was 35%; in assay [1] (setting [8]), 42%; in assay [1] (at 50.0 µM) it was 89.7% (active); in assay [2] (setting [7]) it was 25%; in assay [2] (setting [8]), 27%; in assay [2] (at 50.0 µM), 92.5% (active). Also, the growth inhibition in assay [3] (setting [7]) was 45%; in assay [3] (setting [8]) it was 52%; in assay [3] (at 50.0 µM), 86.3% (active); in assay [4] (setting [7]) it was 46%; in assay [4] (setting [8]), 56%; in assay [4] (at 50.0 µM) it was 89.7% (active). The growth inhibition in assay [5] (setting [7]) was 49%; in assay [5] (setting [8]), 50%; in assay [5] (at 50.0 µM) it was 90.5% (active); in assay [6] (setting [7]), 14%; in assay [6] (setting [8]), 33%; in assay [6] (at 50.0 µM), 91.2% (active).

In the case of `Cc1[nH]nc(-c2cccnc2)c1N=NN1CCOCC1`, the growth inhibition in assay [1] (setting [7]) was -4%; in assay [1] (setting [8]), 70% (active); in assay [1] (at 50.0 µM), 64%; in assay [2] (setting [7]) it was 7%; in assay [2] (setting [8]) it was 79% (active); in assay [2] (at 50.0 µM), 97.5% (active). The growth inhibition is -5% in assay [3] (setting [7]); 98% (active) in assay [3] (setting [8]); 96% (active) in assay [3] (at 50.0 µM); -2% in assay [4] (setting [7]); 80% (active) in assay [4] (setting [8]); 58.5% in assay [4] (at 50.0 µM). Moreover, the growth inhibition in assay [5] (setting [7]) is -3%; in assay [5] (setting [8]), 99% (active); in assay [5] (at 50.0 µM) it was 5.35%; in assay [6] (setting [7]), -3%; in assay [6] (setting [8]), 77% (active); in assay [6] (at 50.0 µM), 98% (active).

Regarding `Oc1ccc(C23CC4CC(CC(C4)C2)C3)cc1`, the growth inhibition in assay [1] (setting [7]) is -148%; in assay [1] (setting [8]), -135%; in assay [1] (at 50.0 µM), 38.1%; in assay [2] (setting [7]), -50%; in assay [2] (setting [8]) it was -38%; in assay [2] (at 50.0 µM) it was -1.75%. Also, the growth inhibition was -56% in assay [3] (setting [7]); -46% in assay [3] (setting [8]); 2.8% in assay [3] (at 50.0 µM); -56% in assay [4] (setting [7]); -25% in assay [4] (setting [8]); 32.8% in assay [4] (at 50.0 µM). In addition, the growth inhibition in assay [5] (setting [7]) was -69%; in assay [5] (setting [8]), -66%; in assay [5] (at 50.0 µM), -26.4%; in assay [6] (setting [7]), -114%; in assay [6] (setting [8]), -91%; in assay [6] (at 50.0 µM) it was 2.1%.

As for `Cc1c2cnccc2c(C)c2c1c1ccccc1n2CCCN`, the growth inhibition is 22% in assay [1] (setting [7]); 73% (active) in assay [1] (setting [8]); 91.7% (active) in assay [1] (at 50.0 µM); 14% in assay [2] (setting [7]); 33% in assay [2] (setting [8]); 67.6% in assay [2] (at 50.0 µM). Moreover, the growth inhibition in assay [3] (setting [7]) is 5%; in assay [3] (setting [8]), 50%; in assay [3] (at 50.0 µM) it was 77.3% (active); in assay [4] (setting [7]), 17%; in assay [4] (setting [8]), 32%; in assay [4] (at 50.0 µM) it was 72.3% (active). Also, the growth inhibition in assay [5] (setting [7]) was 29%; in assay [5] (setting [8]) it was 35%; in assay [5] (at 50.0 µM) it was 84.6% (active); in assay [6] (setting [7]), 16%; in assay [6] (setting [8]), 58%; in assay [6] (at 50.0 µM), 82.1% (active).

`O=C1C(CN2CCCC2)C(O)=C(c2ccccc2)N1c1ccccc1` (configuration not stated): the growth inhibition was 5% in assay [1] (setting [7]); 4% in assay [1] (setting [8]); 52.2% in assay [1] (at 50.0 µM); 1% in assay [2] (setting [7]); 9% in assay [2] (setting [8]); 14.8% in assay [2] (at 50.0 µM). Further, the growth inhibition is 1% in assay [3] (setting [7]); 2% in assay [3] (setting [8]); 75.5% (active) in assay [3] (at 50.0 µM); -3% in assay [4] (setting [7]); 1% in assay [4] (setting [8]); 18.6% in assay [4] (at 50.0 µM). The growth inhibition in assay [5] (setting [7]) is -6%; in assay [5] (setting [8]), 1%; in assay [5] (at 50.0 µM), 30.1%; in assay [6] (setting [7]), 0%; in assay [6] (setting [8]), 1%; in assay [6] (at 50.0 µM), 43.1%.

Take `N#CSc1ccc2nc(NCO)sc2c1`: the growth inhibition in assay [1] (setting [7]) is 22%; in assay [1] (setting [8]), 97% (active); in assay [1] (at 50.0 µM), 98.9% (active); in assay [2] (setting [7]) it was 7%; in assay [2] (setting [8]) it was 97% (active); in assay [2] (at 50.0 µM), 99.3% (active). For the same compound, the growth inhibition in assay [3] (setting [7]) is 18%; in assay [3] (setting [8]), 98% (active); in assay [3] (at 50.0 µM), 99.3% (active); in assay [4] (setting [7]), -9%; in assay [4] (setting [8]) it was 89% (active); in assay [4] (at 50.0 µM), 96% (active). Besides, the growth inhibition was 12% in assay [5] (setting [7]); 97% (active) in assay [5] (setting [8]); 95.4% (active) in assay [5] (at 50.0 µM); 45% in assay [6] (setting [7]); 97% (active) in assay [6] (setting [8]); 99.1% (active) in assay [6] (at 50.0 µM).
